# Data from paper PMC11006913.
# Positions count from the first letter of the chain named.
# Columns and labels:
# Experiment in all cases: PBM; 200 nM protein, PBS
# Conditions in all cases: dsDNA, one strand shown
# [1] = target: NKX2-5 (Homo sapiens, UniProt P52952 125-210, R139K)
# [2] = target: HOXB4 (Homo sapiens, UniProt P17483 148-234)
# [3] = target: T1, VENTX (Homo sapiens, UniProt O95231 78-163, R121Q)
# T1 sequence: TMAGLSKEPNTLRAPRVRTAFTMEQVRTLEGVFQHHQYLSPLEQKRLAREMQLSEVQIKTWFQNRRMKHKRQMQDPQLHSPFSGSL
# [4] = target: T2, VENTX (Homo sapiens, UniProt O95231 78-163)
# T2 sequence: T1 sequence with Q44R
# [5] = target: T3, VENTX (Homo sapiens, UniProt O95231 78-163, Y115F)
# T3 sequence: T1 sequence with Y38F, Q44R
# [6] = target: HOXB4 (Homo sapiens, UniProt P17483 148-234, V174I)
# [7] = target: T4, NKX2-6 (Homo sapiens, UniProt A6NCS4 118-204)
# T4 sequence: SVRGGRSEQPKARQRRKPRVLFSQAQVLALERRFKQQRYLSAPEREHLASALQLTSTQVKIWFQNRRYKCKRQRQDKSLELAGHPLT
# [8] = target: T5, NKX2-6 (Homo sapiens, UniProt A6NCS4 118-204, F151L)
# T5 sequence: T4 sequence with F34L
# [9] = target: NKX2-5 (Homo sapiens, UniProt P52952 125-210)
# [10] = target: T6, NKX2-4 (Homo sapiens, UniProt Q9H2Z4 175-261, P217L)
# T6 sequence: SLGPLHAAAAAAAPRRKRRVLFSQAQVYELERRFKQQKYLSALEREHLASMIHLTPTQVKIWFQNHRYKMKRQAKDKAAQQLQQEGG
# [11] = target: T7, NKX2-4 (Homo sapiens, UniProt Q9H2Z4 175-261, T231S)
# T7 sequence: T6 sequence with L43P, T57S
# [12] = target: T8, NKX2-4 (Homo sapiens, UniProt Q9H2Z4 175-261)
# T8 sequence: T6 sequence with L43P
# [13] = target: T9, NKX2-6 (Homo sapiens, UniProt A6NCS4 118-204, R150C)
# T9 sequence: T4 sequence with R33C
# [14] = target: T10, NKX2-4 (Homo sapiens, UniProt Q9H2Z4 175-261, R246Q)
# T10 sequence: T6 sequence with L43P, R72Q
# [15] = target: NKX3-2 (Homo sapiens, UniProt P78367 192-278, P234S)
# [16] = target: NKX3-2 (Homo sapiens, UniProt P78367 192-278)
# [17] = target: SHOX (Homo sapiens, UniProt O15266 103-189)
# Sequence of SHOX (O15266 103-189): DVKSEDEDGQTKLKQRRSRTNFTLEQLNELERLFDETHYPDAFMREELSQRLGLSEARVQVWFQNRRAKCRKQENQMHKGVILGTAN
# Sequence of NKX3-2 (Homo sapiens, UniProt P78367 192-278) (P78367 192-278): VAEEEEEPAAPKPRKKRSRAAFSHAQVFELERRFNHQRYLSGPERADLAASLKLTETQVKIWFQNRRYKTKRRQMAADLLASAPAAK
# Sequence of NKX3-2 (Homo sapiens, UniProt P78367 192-278, P234S) (P78367 192-278 P234S): as the sequence (P78367 192-278) above, with P43S counted along it
# Sequence of NKX2-5 (Homo sapiens, UniProt P52952 125-210, R139K) (P52952 125-210 R139K): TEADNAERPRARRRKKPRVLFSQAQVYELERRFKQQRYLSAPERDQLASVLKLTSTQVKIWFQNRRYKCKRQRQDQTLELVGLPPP
# Sequence of NKX2-5 (Homo sapiens, UniProt P52952 125-210) (P52952 125-210): as the sequence (P52952 125-210 R139K) above, with K15R counted along it
# Sequence of HOXB4 (Homo sapiens, UniProt P17483 148-234, V174I) (P17483 148-234 V174I): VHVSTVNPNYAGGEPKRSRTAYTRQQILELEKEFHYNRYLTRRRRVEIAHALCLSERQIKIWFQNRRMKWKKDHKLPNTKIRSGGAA
# Sequence of HOXB4 (Homo sapiens, UniProt P17483 148-234) (P17483 148-234): as the sequence (P17483 148-234 V174I) above, with I27V counted along it
sequence,measurement,setting,value
CGGGCTCC,binding signal,[1],"8.64 upbm affinity estimate (log intensity, higher = more binding, comparable within an allelic series)"
same,binding signal,[2],"6.66 upbm affinity estimate (log intensity, higher = more binding, comparable within an allelic series)"
same,binding signal,[3],"7.54 upbm affinity estimate (log intensity, higher = more binding, comparable within an allelic series)"
same,binding signal,[4],"6.97 upbm affinity estimate (log intensity, higher = more binding, comparable within an allelic series)"
same,binding signal,[5],"7.32 upbm affinity estimate (log intensity, higher = more binding, comparable within an allelic series)"
same,binding signal,[6],"6.92 upbm affinity estimate (log intensity, higher = more binding, comparable within an allelic series)"
same,binding signal,[7],"9.11 upbm affinity estimate (log intensity, higher = more binding, comparable within an allelic series)"
same,binding signal,[8],"9.07 upbm affinity estimate (log intensity, higher = more binding, comparable within an allelic series)"
same,binding signal,[9],"8.58 upbm affinity estimate (log intensity, higher = more binding, comparable within an allelic series)"
GGTACTTA,binding signal,[1],"13.1 upbm affinity estimate (log intensity, higher = more binding, comparable within an allelic series)"
same,binding signal,[10],"12.6 upbm affinity estimate (log intensity, higher = more binding, comparable within an allelic series)"
same,binding signal,[11],"13 upbm affinity estimate (log intensity, higher = more binding, comparable within an allelic series)"
same,binding signal,[12],"12.5 upbm affinity estimate (log intensity, higher = more binding, comparable within an allelic series)"
same,binding signal,[13],"12 upbm affinity estimate (log intensity, higher = more binding, comparable within an allelic series)"
same,binding signal,[7],"13.8 upbm affinity estimate (log intensity, higher = more binding, comparable within an allelic series)"
same,binding signal,[14],"13.1 upbm affinity estimate (log intensity, higher = more binding, comparable within an allelic series)"
same,binding signal,[8],"11 upbm affinity estimate (log intensity, higher = more binding, comparable within an allelic series)"
same,binding signal,[15],"12.8 upbm affinity estimate (log intensity, higher = more binding, comparable within an allelic series)"
same,binding signal,[9],"12.9 upbm affinity estimate (log intensity, higher = more binding, comparable within an allelic series)"
same,binding signal,[16],"12.8 upbm affinity estimate (log intensity, higher = more binding, comparable within an allelic series)"
GCCACTTA,binding signal,[1],"13.3 upbm affinity estimate (log intensity, higher = more binding, comparable within an allelic series)"
same,binding signal,[10],"12.7 upbm affinity estimate (log intensity, higher = more binding, comparable within an allelic series)"
same,binding signal,[11],"13 upbm affinity estimate (log intensity, higher = more binding, comparable within an allelic series)"
same,binding signal,[12],"12.5 upbm affinity estimate (log intensity, higher = more binding, comparable within an allelic series)"
same,binding signal,[13],"12.2 upbm affinity estimate (log intensity, higher = more binding, comparable within an allelic series)"
same,binding signal,[7],"14 upbm affinity estimate (log intensity, higher = more binding, comparable within an allelic series)"
same,binding signal,[14],"13.2 upbm affinity estimate (log intensity, higher = more binding, comparable within an allelic series)"
same,binding signal,[8],"11.2 upbm affinity estimate (log intensity, higher = more binding, comparable within an allelic series)"
same,binding signal,[15],"13.3 upbm affinity estimate (log intensity, higher = more binding, comparable within an allelic series)"
same,binding signal,[9],"13.1 upbm affinity estimate (log intensity, higher = more binding, comparable within an allelic series)"
same,binding signal,[16],"13.4 upbm affinity estimate (log intensity, higher = more binding, comparable within an allelic series)"
ACCCGGGC,binding signal,[1],"8.96 upbm affinity estimate (log intensity, higher = more binding, comparable within an allelic series)"
same,binding signal,[17],"7.11 upbm affinity estimate (log intensity, higher = more binding, comparable within an allelic series)"
same,binding signal,[9],"8.92 upbm affinity estimate (log intensity, higher = more binding, comparable within an allelic series)"
AATAAGTG,binding signal,[1],"12.4 upbm affinity estimate (log intensity, higher = more binding, comparable within an allelic series)"
same,binding signal,[10],"12.4 upbm affinity estimate (log intensity, higher = more binding, comparable within an allelic series)"
same,binding signal,[11],"12.8 upbm affinity estimate (log intensity, higher = more binding, comparable within an allelic series)"
same,binding signal,[12],"12.3 upbm affinity estimate (log intensity, higher = more binding, comparable within an allelic series)"
same,binding signal,[13],"11.8 upbm affinity estimate (log intensity, higher = more binding, comparable within an allelic series)"
same,binding signal,[7],"13.3 upbm affinity estimate (log intensity, higher = more binding, comparable within an allelic series)"
same,binding signal,[14],"12.9 upbm affinity estimate (log intensity, higher = more binding, comparable within an allelic series)"
same,binding signal,[8],"10.7 upbm affinity estimate (log intensity, higher = more binding, comparable within an allelic series)"
same,binding signal,[9],"12.4 upbm affinity estimate (log intensity, higher = more binding, comparable within an allelic series)"
CACTTTAA,binding signal,[1],"12.4 upbm affinity estimate (log intensity, higher = more binding, comparable within an allelic series)"
same,binding signal,[17],"8.82 upbm affinity estimate (log intensity, higher = more binding, comparable within an allelic series)"
same,binding signal,[10],"12.5 upbm affinity estimate (log intensity, higher = more binding, comparable within an allelic series)"
same,binding signal,[11],"12.9 upbm affinity estimate (log intensity, higher = more binding, comparable within an allelic series)"
same,binding signal,[12],"12.3 upbm affinity estimate (log intensity, higher = more binding, comparable within an allelic series)"
same,binding signal,[13],"11.7 upbm affinity estimate (log intensity, higher = more binding, comparable within an allelic series)"
same,binding signal,[7],"13.4 upbm affinity estimate (log intensity, higher = more binding, comparable within an allelic series)"
same,binding signal,[14],"13 upbm affinity estimate (log intensity, higher = more binding, comparable within an allelic series)"
same,binding signal,[8],"10.7 upbm affinity estimate (log intensity, higher = more binding, comparable within an allelic series)"
same,binding signal,[15],"12.5 upbm affinity estimate (log intensity, higher = more binding, comparable within an allelic series)"
same,binding signal,[9],"12.4 upbm affinity estimate (log intensity, higher = more binding, comparable within an allelic series)"
same,binding signal,[16],"12.6 upbm affinity estimate (log intensity, higher = more binding, comparable within an allelic series)"
CTTCCGTC,binding signal,[1],"8.85 upbm affinity estimate (log intensity, higher = more binding, comparable within an allelic series)"
same,binding signal,[9],"8.77 upbm affinity estimate (log intensity, higher = more binding, comparable within an allelic series)"
